# Values joined by “and” are separate entries in the source; they are usually repeats but may differ in a detail not shown here. Identical values can stand only once. Among all 260,000 compounds or so, about 1,500 (0.58%) were called active. Another 5% or so got no clear call; they are omitted. Not all results are given here. Entries with a potency or affinity are not part of this list. Values without a mark were called inactive.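 The calls were made as follows: active = inhibition above a set limit at one or more doses, reproduced on every date tested; inconclusive = results disagree between test dates, or hit never tested in dose response; inactive = the rest.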
# Biological target: Virion infectivity factor (Human immunodeficiency virus type 1 group M subtype B (isolate BH10)) + Virion infectivity factor (Human immunodeficiency virus type 1 group M subtype B (isolate BRU/LAI)) + Virion infectivity factor (Human immunodeficiency virus type 1 group M subtype B (isolate PCV12)) + Virion infectivity factor (Human immunodeficiency virus type 1 group M subtype B (isolate HXB2)) + DNA dC->dU-editing enzyme APOBEC-3G (Homo sapiens) (UniProt P69720+P69721+P69722+P69723+Q9HC16)
# Experiment: inhibitors of Vif binding to APOBEC3G peptide, primary screen, biochemical, TR-FRET, GST-Vif 1-94, biotin-A3G peptide, dose response retest (AID 1117319);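 also: Vif residues 1-94 fused to GST binding biotinylated APOBEC3G peptide 110-148; 0% = full assay without inhibitor and 100% = GST in place of GST-Vif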
# Conditions: active compounds read high
row,Compound,inhibition
1,CN(CCc1ccccn1)S(=O)(=O)c1ccc(F)cc1,1.96%
2,Cc1cc2c(Nc3ccc(O)cc3)ncnc2s1,-0.33%
3,N#CC(C#N)=C1NC2(CCCC2)Cc2ccccc21,1.13%
4,Cc1ccc(Nc2nc(N)nc(CN3CCN(Cc4ccc5c(c4)OCO5)CC3)n2)cc1C,3.16%
5,CC(C)(O)C#Cc1ccc(C(=O)NCc2ccccc2)s1,6.16%
6,Cc1cccc(Oc2nc(-c3cccc([N+](=O)[O-])c3)nc3ccccc23)c1C,-5.88%
7,Cc1ccc(NC2=NC(c3ccc(F)cc3)n3c(nc(C)cc3=O)N2)cc1 (configuration not stated),5.66%
8,CC(C)(C)OC(=O)NCCCC[C@H](NC(=O)c1nc[nH]c1C(=O)N[C@@H](CCCCNC(=O)OC(C)(C)C)C(=O)OC(C)(C)C)C(=O)OC(C)(C)C,-5.41%
9,CC(=O)N1CCN(C(=O)CCC(=O)O)CC1,-4.74%
10,COc1ccc(N(CC(=O)NCCSCc2ccco2)S(=O)(=O)c2ccc(C)cc2)cc1,-1.79%
11,Cc1ccc(C)c(N(CC(=O)NCCSCc2ccco2)S(C)(=O)=O)c1,12%
12,Cc1ccccc1N(CC(=O)NCCSCc1ccco1)S(C)(=O)=O,3.05%
13,Cc1ccc(N(CC(=O)NCCSCc2ccco2)S(=O)(=O)c2ccc(C)cc2)cc1,-4.1%
14,O=C(CSc1nc2[nH]ncc2c(=O)[nH]1)Nc1cc(C(F)(F)F)ccc1Cl,3.21%
15,COc1ccc(CCNC(=O)CCSc2nc(-c3ccco3)cc(C(F)(F)F)n2)cc1,2.48%
16,CNC(=O)OCc1nc(SSC(C)(C)C)n(C)c1COC(=O)NC,-4.09%
17,O=C(c1c(Cl)cccc1Cl)N1CCN(c2ccccn2)CC1,3.31%
18,CCC(c1nnnn1Cc1ccccc1)N(Cc1ccco1)Cc1cc2cc(OC)ccc2[nH]c1=O (configuration not stated),6.8% and 6.79%
19,CCOc1ccc2[nH]c(=O)c(CN(Cc3ccco3)C(CC)c3nnnn3Cc3ccccc3)cc2c1 (configuration not stated),4.17% and 12.4%
20,CCOC(=O)c1cc(NC(=O)CNCC(c2ccccc2)N(C)C)cc(C(=O)OCC)c1 (configuration not stated),-3.03%
21,O=C1NC(Cc2ccccc2)c2nc3ccccc3c(=O)n2-c2cc3ccccc3cc21 (configuration not stated),0.54%
22,CC1NC(=O)NC1CCCCCC(=O)NCCc1ccccc1 (configuration not stated),31.4%
23,Cc1ccc(NC(=O)CCC(=O)Nc2ccc(C)cc2)cc1,2.94%

row,Compound,inhibition
1,CCc1cccc(NC(=O)CCSCCC(=O)Nc2cccc(CC)c2)c1,-3.74%
2,Cc1c(F)cccc1NC(=O)CSCC(=O)Nc1ccccc1,4.77%
3,CC1NC(=O)NC1CCCCCC(=O)Nc1ccc(F)c(Cl)c1 (configuration not stated),-8.82%
4,Cc1c(Cl)cccc1NC(=O)CCCCCN1C(=O)CCC1=O,-0.64%
5,COC(=O)c1cccc(NC(=O)CSCc2ccccc2)c1,6.61%
6,O=C(Nc1ccsc1C(=O)N1CCCC1)c1ccccc1,-3.04%
7,CCOc1cccc(C2C(C#N)=C(N)Oc3cc(C)n(Cc4ccccn4)c(=O)c32)c1OCC (configuration not stated),14.3%
8,CCOC(=O)c1nn(-c2ccc(C)cc2)c(=O)cc1OCC(=O)Nc1cccc(C)c1,-4.53%
9,COC(=O)c1c(NC(=O)c2ccco2)sc2c1CC(C)(C)NC2(C)C,-5.88%
10,CN(c1ccccc1)P(=O)(N(C)c1ccccc1)N(C)c1ccccc1,-2.89%
11,CCCCNC(=O)CCn1nc(-c2ccccc2)c2ccccc2c1=O,-4.86%
12,COc1ccc(-c2cc(-c3n[nH]c(=S)n3-c3cccc4ccccc34)[nH]n2)cc1,32.6%
13,Cc1ccn2c(-c3csc(NCc4ccco4)n3)c(C)nc2c1,16.9%
14,Cc1nc2ccccn2c1-c1csc(NCc2ccco2)n1,5.14%
15,CC(=O)Oc1ccccc1/C=C1\CCOC1=O,13.1%
16,O=C(NCCN1C(=O)S/C(=C\c2ccc(Cl)c(Cl)c2)C1=O)c1cnccn1,20.5%
17,O=C(c1cc([N+](=O)[O-])ccc1N1CCOCC1)N1CCN(c2ccc([N+](=O)[O-])cc2)CC1,11.3%
18,O=C(NCc1ccccc1)c1csc2c1CCCCC2,-0.06%
19,COc1ccccc1CNC(=O)c1csc2c1CCCC2,10.6%
20,[O-]/C(=C(\C(=S)Nc1ccc(SC(F)F)cc1)[n+]1ccccc1)c1ccc(Cl)cc1Cl,-10.3%
21,COc1cccc(OC)c1C(=O)Nc1nc(-c2ccccc2)cs1,-5.24%
22,CC(NC(=O)COc1ccccc1Cl)c1ccccc1 (configuration not stated),-5.9%
23,CCn1c(SCC(=O)NNC(=O)c2ccc(OC)cc2)nnc1-c1ccco1,-0.44%

row,Compound,inhibition
1,CC(=O)Nc1ccc(/C(N=Nc2ccccc2)=N/N=C(N)N)cc1,16.3%
2,Oc1ccc(/C=N\Nc2nncc(-c3ccccc3)n2)cc1,-5.32%
3,O=C1c2cc(Br)ccc2OC2C=CC=CC12 (configuration not stated),-11.4%
4,COc1cccc(CNCCc2c[nH]c3ccccc23)c1OCc1ccc(F)cc1,1.44%
5,COc1cc(CNCCc2c[nH]c3ccccc23)ccc1OCc1ccc(F)cc1,12.4%
6,COc1ccc(C(=Cc2cc(OC)c(OC)cc2[N+](=O)[O-])C(=O)O)cc1,2.43%
7,CCOC(=O)c1cc2c(C)n(-c3ccc(OCC)cc3)c(C)c2ccc1=O,27.2%
8,O=C(O)C1Nc2c(Cl)cc(Cl)cc2C2C=CCC12 (configuration not stated),63.7%
9,O=C(O)C1Nc2c(C(F)(F)F)ccc(Cl)c2C2C=CCC12 (configuration not stated),24.9%
10,O=[N+]([O-])c1c(O)c(Cl)cc(Cl)c1Cl (tested in a mixture with another compound),-1.68%
11,Cc1noc(C)c1COC(=O)c1cnc(Cl)c(Cl)c1,3.39%
12,O=C(O)C12CC3CC(C1)CC(n1cnc(Cl)n1)(C3)C2,23.7%
13,Cc1nnc(Oc2ccccc2F)c2ccccc12,0.32%
14,Cc1cc(C)c(NC(=O)c2ccc(S(=O)(=O)N3CCOCC3)cc2)c(C)c1,-5.2%
15,Cc1cc(C)c2c(c1)C1C=CCC1C(c1ccc(S(=O)(=O)N3CCOCC3)cc1)N2 (configuration not stated),27.8% and -8.85%
16,Cc1ccc(CN2CC(C(=O)Nc3cccc(S(=O)(=O)N4CCCCC4)c3)CC2=O)cc1 (configuration not stated),14.4%
17,COc1ccc(-c2cc(C(=O)N/N=C/c3ccc4c(c3)OCO4)c3ccccc3n2)c(OC)c1,-3.1%
18,COc1ccc(/C=N/NC(=O)c2cc(-c3ccccc3OC)nc3ccccc23)cc1COC(C)=O,-2.13%
19,CC(C)(C)c1cc(C(=O)Nc2ccccc2)ccn1,11.4%
20,Cc1ccccc1C(=O)O/N=C(\c1ccccc1)c1ccccn1,5.71%
21,O=C(O)c1ccc2c(c1)-c1cc(C(=O)O)ccc1S2(=O)=O,-4.26%
22,Cc1ccn2cc(C34CC5CC(CC(C5)C3)C4)nc2c1,17%
23,Cc1nonc1-c1csc(N)n1,-6.95%

row,Compound,inhibition
1,COc1cc(NC(=O)CSc2ccc(-c3ccco3)nn2)cc(OC)c1,0.78%
2,CCC(=O)OCCNc1cc(Sc2nc3ccccc3s2)c2nonc2c1[N+](=O)[O-],5.25%
3,CC(=O)OCCCNc1cc(Sc2ccc(C)cc2)c2nonc2c1[N+](=O)[O-],15.4%
4,Cc1ccc(Sc2cc(NCCCO)c([N+](=O)[O-])c3nonc23)cc1,9.02%
5,CCN(CC)c1cc(NCCO)c([N+](=O)[O-])c2nonc12,0.97%
6,CCC(=O)OCCNc1cc(Sc2nccn2C)c2nonc2c1[N+](=O)[O-],-4.53%
7,CCC(=O)OCCNc1cc(SCCC(=O)OC)c2nonc2c1[N+](=O)[O-],20%
8,CN(CCO)c1cc(Sc2nc3ccccc3s2)c2nonc2c1[N+](=O)[O-],1.28%
9,CC(C)CCSc1cc(NCCO)c([N+](=O)[O-])c2nonc12,-1.66%
10,CCCN1CCc2c(sc(NC(=O)CCS(=O)(=O)c3ccccc3)c2C(N)=O)C1,0.13%
11,CCOC(NC(=O)c1ccccc1)C(NC(=O)c1ccccc1)OCC (configuration not stated),-1.18%
12,COc1ccccc1CC(O)CC1c2c(cc3c(c2OC)OCO3)CCN1C (configuration not stated),-0.54%
13,CC(=O)c1cc(C)ccc1OC(=O)c1cccc2nc(C)oc12,3.65%
14,COC(=O)c1ccccc1N=Nc1c(C)n[nH]c1C,-7.02%
15,COC(=O)CN1C(=O)C2(OCCCO2)c2cc(Br)ccc21,-2.05% and -8.37%
16,CN1CCN(C(=O)c2cc3c(C(F)(F)F)nn(C)c3s2)CC1,6.37%
17,O=C(COc1ccc(Cl)cc1Cl)N(Cc1ccco1)C1CCS(=O)(=O)C1 (configuration not stated),-2.82%
18,O=C(Cc1c(F)cccc1Cl)N1CCN(S(=O)(=O)c2cccc(F)c2)CC1,-1.72%
19,O=C(C1CCCCC1)N1CCc2ccccc21,3.73%
20,O=C(O)C1CC=CCC1C(=O)N1CCc2ccccc21 (configuration not stated),23.4%
21,CCN(CC)S(=O)(=O)c1ccc(OCC(=O)NC(=O)Cc2ccccc2)c([N+](=O)[O-])c1,1.51%
22,C=C(c1ccc(OC)cc1)c1ccc(OC)cc1,13.2%
23,O=C(c1ccccc1)c1ccc(OCCO)cc1,-4%

# Source: PubChem BioAssay AID1117319 (Southern Research Institute, 2015)
